Rows were chosen to be rich in hits. Some 5.4% of all compounds tested hit in one or more screens of this group.
ALR inh: inhibitors of human ALR sulfhydryl oxidase, primary screen, biochemical, H2O2 detection, HRP-luminol luminescence, single point; purified ALR, DTT oxidation; inhibition, % (no concentration beside the values); 290,000 tested, 3.8% active; AID 485317, 2010;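 active means mean replicate inhibition above about 79%, with every replicate also reaching it, limit read from the data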
Target sequence (P55789 whole entry, looked up): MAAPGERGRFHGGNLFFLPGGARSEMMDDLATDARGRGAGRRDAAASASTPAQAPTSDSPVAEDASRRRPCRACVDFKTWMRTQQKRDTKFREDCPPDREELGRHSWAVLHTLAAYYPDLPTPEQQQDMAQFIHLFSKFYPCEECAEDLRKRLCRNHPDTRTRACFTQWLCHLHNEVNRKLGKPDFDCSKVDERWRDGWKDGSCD
PHOSPHO1 inh: PubChem AID 1565 | Phosphoethanolamine/phosphocholine phosphatase (Homo sapiens), Q8TCT1 | recombinant PHOSPHO1, absorbance phosphatase assay | inhibition, % at 13.3 µM | 290,000 tested, 1.1% active; in the data active means inhibition above about 60%
aDG glyco act: activators of alpha-DG glycosylation, primary screen, uHTS, Pro5-aDG cells, AlphaScreen. alpha-DG glycosylation AlphaScreen (IIH6); 0% Pro5, 100% B10-LARGE cell signal. activation, % at 10 µM. 360,000 tested, 0.22% active. AID 624168, 2012;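 active means activation of at least 8% versus controls, or a plate z-score of at least 8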;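 further: Pro5 are CHO cells carrying HIG-tagged alpha-DG that lacks glycosylation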
APOBEC3G inh: APOBEC3G DNA deaminase inhibitors, primary screen, biochemical, fluorescence, single-stranded DNA substrate, uHTS; recombinant A3G, ssDNA deamination FAM/TAMRA fluorescence; inhibition, % at 20 µM; AID 493012, 2011; 330,000 tested, 0.28% active;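 active means inhibition of at least 40% at 20 µM, with no more than 30% in the related APOBEC3A deaminase screen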;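 further: plate controls were DMSO wells with A3G for no effect and wells lacking A3G enzyme for full effect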
Target sequence (Q9HC16 whole entry, looked up): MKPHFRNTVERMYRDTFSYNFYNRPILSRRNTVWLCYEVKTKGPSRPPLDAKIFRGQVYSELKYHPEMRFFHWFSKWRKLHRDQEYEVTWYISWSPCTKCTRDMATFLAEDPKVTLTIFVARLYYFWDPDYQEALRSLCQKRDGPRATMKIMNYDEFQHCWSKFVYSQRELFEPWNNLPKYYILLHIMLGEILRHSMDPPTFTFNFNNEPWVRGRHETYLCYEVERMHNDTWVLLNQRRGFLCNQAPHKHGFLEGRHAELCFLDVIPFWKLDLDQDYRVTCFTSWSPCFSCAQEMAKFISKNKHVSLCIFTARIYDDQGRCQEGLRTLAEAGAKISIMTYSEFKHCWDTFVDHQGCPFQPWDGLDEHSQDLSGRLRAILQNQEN
A3A deaminase: APOBEC3A ssDNA deaminase inhibitors, primary screen, selectivity assay for APOBEC3G inhibitor project, biochemical, FAM/TAMRA oligo cleavage fluorescence | recombinant A3A, FAM/TAMRA ssDNA deamination fluorescence | AID 493011, 2011 | DNA dC->dU-editing enzyme APOBEC-3A (Homo sapiens), P31941 | 330,000 tested, 0.41% active | inhibition, % at 20 µM;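 active means at least 40% inhibition at 20 µM here, with at most 30% in a related deaminase screen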;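 further: plate controls were A3A with DMSO for no effect and wells lacking A3A enzyme for full effect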
rCAG RNA binder: binders of r(CAG) RNA repeats, primary screen, biochemical, fluorescence | inhibition, % at 3 µM | r(CAG) RNA repeat, TO-PRO-1 dye displacement fluorescence | AID 651821, 2012 | 370,000 tested, 1.3% active;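 active means inhibition above the plate cutoff, the mean of all test compounds on that plate plus 3 SD, cut at about 35% in these data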;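 further: 0% = DMSO alone and 100% = 100 µM mitoxantrone as full dye displacement; higher means more dye released from RNA so lower well fluorescence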
rCAG bind conf: small molecules binding CAG repeat RNA – biochemical, fluorescence, confirmation; shares compounds with rCAG RNA binder; r(CAG) RNA repeat, TO-PRO-1 dye displacement fluorescence; inhibition, % at 3 µM; 4,300 tested, 70% active;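 active means inhibition above a per-plate cutoff, the mean inhibition of sample wells plus 3 SD, cut at about 35% in these data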;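 further: loss of TO-PRO-1 fluorescence as compound displaces dye from 1x1 AA loop RNA; 0% = DMSO only wells and 100% = 100 µM mitoxantrone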
DNA CAG counter: displacement of TO-PRO-1 from CAG DNA duplex, counter-screen for rCAG RNA repeat binder project, biochemical, fluorescence, TO-PRO-1 dye, d(CAG) DNA oligo. 4,300 tested, 94% active. inhibition, % at 3 µM. shares compounds with rCAG RNA binder. d(CAG) DNA oligo TO-PRO-1 dye displacement;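 active means inhibition above its plate's cutoff, the mean test-well inhibition plus 3 SD, cut at about 4.8% in these data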;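 further: 0% = DNA dye mix with DMSO and 100% = 100 µM mitoxantrone; hits displace the dye from DNA and so lower well fluorescence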
* marks the source's active call; other numbers are inactive results; nt = not tested or not shown.

SMILES | ALR inh | PHOSPHO1 inh | aDG glyco act | APOBEC3G inh | A3A deaminase | rCAG RNA binder | rCAG bind conf | DNA CAG counter
COC(=O)[C@]12C[C@H](CC(=O)NCC3CCCCC3)C(=O)N(Cc3cccc4ccccc34)C1=C[C@H](C(C)C)O[C@@H]2C1CC1 | nt | nt | nt | nt | nt | 6.8 | nt | nt
Cc1ccc(/C=C2\SC(=S)N(CC3CCCO3)C2=O)o1 (configuration not stated) | -3.5 | 76.8* | 0.3 | 18.2 | 10.7 | 46.5* | 40.1* | 15.3*
Cc1ccc(S(=O)(=O)/N=C2/NC(=O)/C(=C/c3cc([N+](=O)[O-])ccc3O)S2)cc1 | 28.6 | -4.1 | 0.2 | -11.7 | -6.8 | 88.0* | 66.9* | 24.6*
O=c1c(O)c(-c2ccc(O)c(O)c2)oc2cc(O)cc(O)c12 | 98.6* | -0.5 | 0.0 | -4.0 | 1.0 | 36.2* | 27.7 | 8.1*
O=C1OC(c2cccs2)=N/C1=C/c1ccc(-c2cccc(C(=O)O)c2)o1 | nt | -27.6 | -0.3 | nt | nt | 18.4 | nt | nt
COc1cc(/C=N/NC(=O)CCC(=O)Nc2ccc(F)cc2)ccc1O | 38.3 | 33.7 | -0.1 | -2.9 | -3.6 | 2.3 | nt | nt
COc1ccc(-c2sc(C(=O)c3ccc(Cl)cc3Cl)cc2CC(=O)O)cc1 | 6.0 | 43.7 | -0.1 | -4.5 | -0.9 | 54.5* | 56.4* | 16.9*
COc1cccc(/C=N\NC(=O)c2ccc(C)nc2)c1 | nt | 9.7 | 0.0 | 3.7 | 12.2 | -0.5 | nt | nt
Cc1ccc(Nc2nc3c([nH]2)c(=O)n(C)c(=O)n3C)cc1 | -1.1 | 6.0 | 0.6 | -1.4 | 1.7 | 50.6* | 14.2 | 14.0*
CC(=CC(=O)c1ccccc1)c1ccccc1 | nt | nt | -0.1 | nt | nt | 6.1 | nt | nt
COc1ccc(-c2cc(C(=O)NC(Cc3cc4ccccc4[nH]3)C(=O)O)c(C)o2)cc1OC (configuration not stated) | 9.1 | -6.7 | -0.2 | 11.7 | 2.7 | 49.1* | 49.8* | 15.4*
O=C(O)c1cc(O)c2c(c1)[C@H]([C@H]1c3cc(C(=O)O)cc(O)c3C(=O)c3c(O[C@@H]4O[C@H](CO)[C@@H](O)[C@H](O)[C@H]4O)cccc31)c1cccc(OC3O[C@H](CO)[C@@H](O)[C@H](O)[C@H]3O)c1C2=O (some centres not stated) | 0.9 | nt | -0.1 | 95.7 | 103.2 | 100.5* | 99.4* | 89.6*
COC(=O)C1=C(C)N(C)C(=NCc2ccc(OC)cc2)NC1c1ccc(C(F)(F)F)cc1 (configuration not stated) | nt | nt | nt | nt | nt | 7.4 | nt | nt
Cc1ccc([C@@H]2CC=C(C(=O)O)[C@H](c3ccccc3F)N2S(=O)(=O)c2ccc(C)cc2)cc1 | 7.6 | nt | 0.1 | -4.8 | 0.6 | 61.0* | 55.3* | 20.6*
CCOc1cc(-c2nc3ccccn3c2NCC2CCCO2)ccc1O (configuration not stated) | 68.7 | -3.3 | -0.1 | -5.1 | -3.8 | -8.1 | nt | nt
Cc1ccc(S(=O)(=O)NC(=O)C2(C)CCN2C(=O)Cc2ccc(C(C)(C)C)cc2)cc1 (configuration not stated) | nt | nt | -0.2 | nt | nt | 43.0* | 30.1 | 7.2*
S=c1[nH]nc(Cc2sc(-c3ccccc3)nc2-c2ccccc2)o1 | 98.1* | 89.9* | -0.1 | 0.8 | 2.1 | 61.3* | 47.3* | 16.7*
Cc1cc(C)c(C)c(S(=O)(=O)N2C(=S)NC(=O)C2CC(C)C)c1C (configuration not stated) | nt | -15.3 | 0.0 | -5.9 | -5.9 | 40.7* | 30.8 | 8.0*
O=C(Cc1ccc([N+](=O)[O-])cc1)N1CCN=C1SCc1ccccc1 | -3.6 | -17.6 | 0.1 | -7.2 | -1.6 | 9.9 | nt | nt
CCOc1ccc(-n2c(=S)sc3c(=O)[nH]c(SCC(=O)NCc4ccco4)nc32)cc1 | 16.8 | 25.5 | -0.1 | -1.4 | 11.5 | 47.2* | 40.9* | 11.8*
COC(=O)C1CN(Cc2ccc(Cl)cc2)CCS(=O)(=O)N1Cc1cn(Cc2ccc(Cl)cc2)nn1 (configuration not stated) | nt | nt | nt | nt | nt | -1.2 | nt | nt
O=C(CCN1CCCCO1)N1CCCC(Nc2cccc(F)c2)C1 (configuration not stated) | 64.0 | 42.6 | -0.1 | -3.1 | -1.6 | -4.6 | nt | nt
COC(=O)[C@]12C[C@H](CC(=O)N3CCCCC3)C(=O)N(Cc3cccc4ccccc34)C1=C[C@H](C(C)(C)C)O[C@@H]2C | nt | nt | nt | nt | nt | 4.3 | nt | nt
CC(=O)Nc1ccc(S(=O)(=O)Nc2nc3ccccc3nc2N2CCOCC2)cc1 | nt | nt | 0.7 | -3.3 | 0.6 | 2.7 | nt | nt
COC(=O)C1CN(Cc2cn(CCOC(C)=O)nn2)CCS(=O)(=O)N1Cc1ccc(C)cc1 (configuration not stated) | nt | nt | nt | nt | nt | 0.5 | nt | nt
SMILES | ALR inh | PHOSPHO1 inh | aDG glyco act | APOBEC3G inh | A3A deaminase | rCAG RNA binder | rCAG bind conf | DNA CAG counter
Cc1c[nH]c2cccc(-c3cccc4ccccc34)c12 | nt | nt | nt | nt | nt | 6.4 | nt | nt
Cc1cc(C)cc(N(CC(=O)Nc2ccc(C(F)(F)F)cc2)S(=O)(=O)c2c(C)[nH]c(=O)[nH]c2=O)c1 | 34.3 | 14.0 | -0.4 | 1.0 | 1.7 | 49.2* | 51.7* | 16.4*
C=C(C)CSc1nnc(-c2cc(-c3ccc(OC)cc3)n[nH]2)n1N | nt | nt | nt | nt | nt | 0.1 | nt | nt
O=C(O)Cn1cc(/C=C2/NC(=O)N(c3ccc(Cl)cc3)C2=O)c2ccccc21 | 92.2* | -29.3 | -0.1 | -10.7 | -3.3 | 60.5* | 62.0* | 20.9*
O=C(O)Cn1nnc(-c2ccc(OCc3ccccc3Cl)cc2)n1 | 4.0 | 24.1 | nt | -4.9 | -3.1 | 38.8* | 25.7 | 3.1
CC(=O)Nc1ccc(S(=O)(=O)Nc2nc3ccccc3nc2Nc2ccc(N)cc2)cc1 | 99.8* | 29.8 | 0.2 | -2.4 | 2.8 | 41.8* | 32.1 | 11.0*
COc1ccc([C@H]2OC(=O)C[C@@H]2C(=O)N2CCCCC2)cc1OC | nt | nt | nt | nt | nt | -0.3 | nt | nt
Cc1cc(Nc2ccc(Br)cc2)nc(-c2ccccc2O)n1 | 2.2 | 23.9 | 0.0 | 0.2 | -1.6 | 38.0* | 16.3 | 3.6
CCC(C)c1ccc(OCC(=O)Nc2cccc(C(=O)Nc3ccc(C(=O)O)cc3)c2)cc1 (configuration not stated) | nt | 25.0 | -0.1 | 0.5 | 3.7 | 75.1* | 75.0* | 39.4*
O=C(CCc1ccccc1)N[C@H]1[C@H](OC(=O)c2cnccn2)CCC[C@@]12C(=O)N(Cc1ccccc1)c1ccccc12 | nt | nt | nt | nt | nt | 1.6 | nt | nt
COc1ccccc1-n1c(SCC(=O)c2ccc(O)cc2O)nc2cc([N+](=O)[O-])ccc21 | -5.0 | 13.5 | -0.4 | -8.4 | 1.4 | 49.4* | 46.8* | 22.3*

Screening data from PubChem BioAssay.
